From PubChem BioAssay AID1259374 (The Scripps Research Institute Molecular Screening Center, 2018)
About 5,900 (0.91%) of roughly 650,000 compounds were called active. The entries come from a sample that favours actives as a whole. Values without a mark were called inactive. No stated cut-off is given here; in the data, active means inhibition above about 50%; inactive means the rest.

What follows are compounds tested against Microphthalmia-associated transcription factor (Homo sapiens) (UniProt O75030) (assay: MITF inhibitors, primary screen, biochemical, AlphaScreen, human (AID 1259374;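 further: 0% = vehicle wells with protein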)). Details: AlphaScreen MITF homodimerization, bead proximity signal; at 2.6 µM; stronger effect = higher value.
Chain of Microphthalmia-associated transcription factor (Homo sapiens) (O75030 whole entry, looked up): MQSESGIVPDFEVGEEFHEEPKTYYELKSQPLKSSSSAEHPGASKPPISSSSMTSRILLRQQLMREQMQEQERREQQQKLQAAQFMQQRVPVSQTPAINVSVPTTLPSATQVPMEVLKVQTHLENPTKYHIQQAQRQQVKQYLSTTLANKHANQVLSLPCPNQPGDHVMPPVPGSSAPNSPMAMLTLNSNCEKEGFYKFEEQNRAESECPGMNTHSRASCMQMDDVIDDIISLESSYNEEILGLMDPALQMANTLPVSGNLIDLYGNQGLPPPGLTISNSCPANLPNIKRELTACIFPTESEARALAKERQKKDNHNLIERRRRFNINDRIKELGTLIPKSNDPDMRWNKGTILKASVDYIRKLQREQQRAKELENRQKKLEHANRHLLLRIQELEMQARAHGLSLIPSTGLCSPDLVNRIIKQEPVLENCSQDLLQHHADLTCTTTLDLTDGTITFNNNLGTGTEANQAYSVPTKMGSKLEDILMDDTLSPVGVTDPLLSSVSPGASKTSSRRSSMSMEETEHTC

SMILES | inhibition
CC1CCC(C(C)C)C(OC(=O)COC(=O)c2cnccn2)C1 (stereo not given) | 2.66%
CC(C)n1c(N2CCOCC2)nc2c(Nc3ccc(Oc4ccccc4)cc3)ncnc21 | 9.27%
COC(=O)c1ccc(C2Nc3c(C(=O)OC)cccc3C3C=CCC32)cc1 (stereo not given) | 4.19%
COc1ccc(NC(=O)NN2CCN(C)CC2)c(OC)c1 | -3.56%
CCC(C)(C)C(=O)N1CCN(Cc2ccc3c(c2)OCO3)CC1 | 9.89%
O=C(c1cccnc1N1CCC(Cc2ccccc2)CC1)N1CCCCC1 | 11.1%
Cc1nnc(SCC(=O)N2c3ccccc3Sc3ccccc32)nc1C | -1.53%
CC(C)C(=O)NC(NC(=S)Nc1ccccc1C(=O)O)C(Cl)(Cl)Cl (stereo not given) | 9.89%
O=C(CN1CCN(C(=O)Nc2c(F)cccc2F)CC1)c1ccco1 | 39.7%
COc1cc(CN2CCN(c3ccccc3OC)CC2)cc(OC)c1 | 10.9%
O=C(c1ccccc1)N1CCN(CC(O)COc2cccc(Cl)c2)CC1 (stereo not given) | -18.1%
COc1ccc(C(=O)Nc2ccc3scnc3c2)cc1 | -2.75%
CCOc1cccc2c1N[C@@H](c1ccc(C(=O)O)cc1)[C@H]1CC=C[C@@H]21 | 65.3% (active)
CC1CN(C(=O)COC(=O)c2cc(O)c(O)c(O)c2)CC(C)O1 (stereo not given) | 54.2% (active)
O=C(CN1CCN(C(=O)c2cccs2)CC1)c1cccs1 | -1.86%
N#Cc1ccc(/C=N/NC(=O)c2cc([N+](=O)[O-])cc([N+](=O)[O-])c2)cc1 | 66.5% (active)
CC(C)c1ccc(NC(=O)CSc2nnc(CNC(=O)c3ccccc3)n2C)cc1 | 14%
Cc1ccc(NC(=O)C2C3NC(=S)N(c4ccc(F)cc4)C2(C)Oc2ccc(Br)cc23)c(C)c1 (stereo not given) | 8.95%
OCCC1CN(Cc2cccc(F)c2)CCN1C1CCCC1 (stereo not given) | 14.7%
O=C(COc1ccccc1)Nc1ccc(N2CCC(NCCc3cccs3)CC2)cc1 | 8.32%
CCN(Cc1ccccc1)C(=O)c1cc2c(=O)n3cccc(C)c3nc2n1C | -25.5%
COc1cc(CN2CCN(c3ccccn3)CC2)cc(OC)c1O | 19.3%
COc1ccc2c(c1)CC(c1nc3ccc(-c4cccnc4)cc3o1)CO2 (stereo not given) | -9.3%
Cc1ccc2c(c1)-c1c(cnn1CC(=O)NCc1ccccn1)CO2 | -4%
Clc1ccc(-c2csc(Nc3cccc4ccccc34)n2)cc1Cl | 0.76%

SMILES | inhibition
C=CCc1ccccc1OCCN1CCNCC1 | 26.5%
COc1ccc(C(=O)Nc2nc(C)c(C)s2)c(OC)c1 | 20.7%
CCCOc1cccc(C(=O)Nc2ccc3oc(-c4cccc5c(Br)cccc45)nc3c2)c1 | 3.22%
CC[C@@H]1NC(=O)[C@H]2CN(C(=O)NCc3ccccc3)CCN2C1=O | 75.7% (active)
O=C1c2ccccc2C(=O)N1CCSc1nc2sc3c(c2c(=O)n1-c1ccccc1)CCCC3 | -1.49%
N#C/C(=C\c1ccc(-c2ccc(S(N)(=O)=O)cc2)o1)C(N)=O | 3.71%
Clc1ccc(Cl)c(N2Cc3cc4c(cc3C2)CN(c2cc(Cl)ccc2Cl)C4)c1 | 4.43%
COc1ccc(CN2CCc3nnc(C4CCCO4)n3CC2)c(OC)c1OC (stereo not given) | -1.23%
COc1cc(CN2CCC(O)CC2)cc(OC)c1OC | 20.4%
O=C(Nc1nc2ccccc2n1CCOc1ccc(F)cc1)c1ccc(Cl)cc1 | -6.19%
N#C/C(=C\c1ccc(-c2ccc(F)cc2)o1)C(=O)O | 9.25%
O=C(O)c1cccc(-n2[nH]c(-c3ccccc3)cc2=O)c1 | 7.2%
CCN1CCN(CC(=O)Nc2ccc(N(CC)CC)cc2C)CC1 | 70.1% (active)
COc1cc(Nc2ncnc3c2nc(N2CCN(Cc4ccc5c(c4)OCO5)CC2)n3C(C)C)cc(OC)c1OC | 5.48%
CCS(=O)(=O)N1CCC(N2CC(C)CC(C)C2)CC1 (stereo not given) | 31.2%
Fc1cccc(CN2CCN(C3CCC(c4ccccc4)CC3)CC2)c1 (stereo not given) | 54.9% (active)
O=C(CCS(=O)(=O)c1cccc2nonc12)N1CCCC1 | 11.4%
O=C(OCCN=C1NS(=O)(=O)c2ccccc21)c1ccc([N+](=O)[O-])cc1 | -14%
O=C(CCN1C(=O)C2CCCCC2C1=O)N1CCc2c(nc(N3CCCC3)[nH]c2=O)C1 (stereo not given) | -0.41%
CC(=O)NC(c1cccs1)c1cc(Cl)c2cccnc2c1O (stereo not given) | 59.1% (active)
COc1ccc(S(=O)(=O)/N=C2/C=C(Nc3ccc(O)cc3)C(=O)c3ccccc32)cc1 | 20%
CCCCC(C(=O)O)N1C(=O)/C(=C2/C(=O)N(C(C)=O)c3ccccc32)SC1=S (stereo not given) | 6.57%
O=C(c1ccccc1F)N1CCN(C2CCCC2)CC1 | 29.8%
COCCNC(=O)Nc1ccc2nc(-c3ccco3)c(-c3ccco3)nc2c1 | 87.1% (active)
Cc1ccc(C)n1C(Cc1ccccc1)C(=O)O (stereo not given) | 66.9% (active)

SMILES | inhibition
O=[N+]([O-])c1ccccc1S(=O)(=O)N1CCN(C2Cc3ccccc3C2)CC1 | 52.9% (active)
O=C(Nc1ccccc1)C(Cc1ccccc1)N1C(=O)c2ccccc2C1=O (stereo not given) | 3.18%
Cc1nc2sc(C(c3ccccc3Cl)N3CCC4(CC3)OCCO4)c(O)n2n1 (stereo not given) | 60% (active)
CS(=O)(=O)N1CCC(c2nc3c(nnn3Cc3cccc(Cl)c3)c(=O)[nH]2)CC1 | 9.95%
C=CCNC(=O)C(=O)Nc1cc(C)ccc1OC | 12.4%
Cc1cccc(C(=S)N2CCOCC2)c1 | -19.2%
C=C(C)CN(CC)C(=O)C1CCN(Cc2cc(OC)ccc2OC)CC1 | 33.5%
CCOCc1nnc(NC(=O)C2CC(=O)N(c3ccc(C)cc3)C2)s1 (stereo not given) | 9.92%
COc1cc2nc(-c3cccc(C(C)=O)c3)nc(N)c2cc1OC | 60.9% (active)
Cc1cccc(CN2CCC(N3CCN(C(=O)c4cccs4)CC3)CCC2=O)c1 (stereo not given) | -6.77%
CCOC(=O)C1CCCN(c2c(OCC)c(=O)c2=O)C1 (stereo not given) | -5.33%
Clc1ccc(CN2CCN(CC3CC=CCC3)CC2)cc1 (stereo not given) | 78.5% (active)
COc1ccc(CN2CCC(C(=O)N3CCN(Cc4ccccc4)CC3)CC2)cc1 | 52% (active)
Fc1ccccc1OCCCCn1cncn1 | 20.2%
Cc1ccc(N2C(=O)c3ccc(C(=O)NN4C(=O)c5ccccc5C4=O)cc3C2=O)cc1C | 9.89%
Cc1cccc(NC(=O)c2sc3nc4c(cc3c2N)CCC4)c1C | 21.2%
Cc1ccc(N2C(=O)CN(S(C)(=O)=O)CC2(C)C(=O)NC2CCCC2)cc1C (stereo not given) | -2.11%
COc1ccc(-c2noc(=O)n2CC(=O)N(c2ccccc2)c2ccccc2)cc1 | 2.22%
O=S(=O)(c1ccc(Cl)cc1)N1CCc2ccccc2C1 | 10.1%
CCC1CN(Cc2ccccn2)Cc2ccc(Cl)cc2O1 (stereo not given) | -11.7%
CC(C)C(c1nnnn1C(C)C)N1CCN(c2ccccc2F)CC1 (stereo not given) | 7.59%
O=C(NCc1ccccc1)c1ccc2c(c1)nc(SCc1ccc([N+](=O)[O-])cc1)n1c3ccccc3nc21 | 13.9%
C=CCn1c(SCC(=O)Nc2nc3ccccc3s2)nc(O)cc1=O | 67% (active)
COc1cc(/C=N/n2c(-c3ccncc3)n[nH]c2=S)cc(OC)c1OC(C)=O | 6.48%
Cc1ccc(C(C)C)c(OCCN2CCNCC2)c1 | 74.9% (active)

SMILES | inhibition
CCCn1c(=O)c(C(=O)NCc2ccc(Cl)cc2)c(O)c2ccccc21 | 13.8%
O=C(Nc1ccc(Cl)c(Cl)c1)C1C2C=CC3(O2)C1C(=O)N(Cc1cccs1)C3C(=O)NC1CCCCC1 (stereo not given) | 6.14%
COc1cccc2c1OC1(CCN(C(=O)Cc3cccs3)CC1)OC2 | 0.59%
COCCCNC(=O)Nc1ccc([N+](=O)[O-])cc1 | 6.26%
COc1ccccc1NC(=O)N1CCC(CO)(Cc2ccccc2Cl)CC1 | -1.19%
Cc1cc(-c2ccc(S(=O)(=O)NC3CCC(C)CC3)cc2)on1 (stereo not given) | 4.94%
O=C(C1CCN(Cc2nc3ccccc3[nH]2)CC1)N1CCN(c2ccccn2)CC1 | 51.4% (active)
COc1cc(OC)c(OC)cc1CN1CCN(Cc2ccc3c(c2)OCO3)CC1 | 49.8%
O=C(N/N=C/c1cc(Br)ccc1O)c1cc(Br)ccc1O | 8.32%
COCc1nc2ccccc2n1CCc1noc(-c2ccco2)n1 | 82% (active)
CCCS(=O)(=O)N1CCc2ccc(NC(=O)/C=C/c3ccco3)cc2C1 | 14.1%
CCN(Cc1ccccc1)Cc1cc(OC)c(OC)c(OC)c1 | 5.59%
Cc1cccc(OCc2nc(C#N)c(NCCCN(C)C)o2)c1 | -13.4%
c1ccc(COc2ccccc2CNCc2cccnc2)cc1 | -4.27%
COc1cc(CNCc2ccc3c(c2)OCO3)c([N+](=O)[O-])cc1OC | 6.83%
CCOC(=O)c1ccc(Nc2ncnc3c2cnn3-c2ccccc2)cc1 | 15.3%
Cc1cc(OCCN2CCOCC2)nc(N2CCOCC2)n1 | 5.58%
COc1ccc(CN2CCN(Cc3cc(OC)c(OC)c(OC)c3)CC2)cc1 | 70.5% (active)
CCOc1ccccc1NC(=O)c1ccccc1NC(=O)c1ccc(OC)cc1 | -3.48%
CCN(CC)c1ccc(NC(=O)c2ccc(OC)cc2)c(C)c1 | -6.58%
O=C1C2C3CC(C(Br)C3Br)C2C(=O)N1C1CCCCC1 (stereo not given) | -2.53%
CCOc1cc(CN2CCN(Cc3ccccn3)CC2)ccc1OC | 62.3% (active)
Cc1cc(OCCCCN2CCOCC2)ccc1C(C)C | 27.1%
COc1ccc(OC(=O)COc2ccc(Br)cc2)cc1 | 1.98%
Cc1ccc(NC(=O)c2c(N)sc3c2CCCCC3)cc1 | -9.3%
